Source: PubChem
MBD2 inh: blocks human MBD2 binding to methylated DNA; TR-FRET, MBD2 binding to methylated oligonucleotide; 0.31% of 370,000 active; inhibition, % at 4.4 µM; Q9UBB5; AID 686964; in the data active = inhibition above about 13%
PG9 Ab binder: small molecules binding HIV-1 gp120 antibody PG9; TR-FRET gp120-PG9 antibody binding; inhibition, % at 6.7 µM; 0.43% of 360,000 active; in the data active = inhibition above about 8.5%
UHRF1 binding: blocks human UHRF1 binding to methylated DNA; UHRF1 binding to methylated oligo, TR-FRET; inhibition, % at 4.4 µM; 0.75% of 370,000 active; AID 687016; in the data active = inhibition above about 21%;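 note: UHRF1 SRA domain binding a hemimethylated CpG hairpin DNA probe; 0% = median of test compound wells and 100% = reference inhibitor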
rCAG RNA binder: binds r(CAG) RNA repeats | AID 651821 | 1.3% of 370,000 active | inhibition, % at 3 µM | r(CAG) RNA repeat, TO-PRO-1 dye displacement fluorescence;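 active = inhibition above the plate cutoff, the mean of all test compounds on that plate plus 3 SD, cut at about 35% in these data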;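 note: 0% = DMSO alone and 100% = 100 µM mitoxantrone as full dye displacement; higher means more dye released from RNA so lower well fluorescence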
DNMT1 block: inhibitors of human DNMT1. AID 588458. P26358. DNMT1 molecular beacon, Hinp1I cleavage, fluorescence. inhibition (reported as % activation of signal), % at 10 µM. 0.83% of 360,000 active; in the data active = inhibition above about 50%
Target sequence (P26358 504-1616 limits assumed): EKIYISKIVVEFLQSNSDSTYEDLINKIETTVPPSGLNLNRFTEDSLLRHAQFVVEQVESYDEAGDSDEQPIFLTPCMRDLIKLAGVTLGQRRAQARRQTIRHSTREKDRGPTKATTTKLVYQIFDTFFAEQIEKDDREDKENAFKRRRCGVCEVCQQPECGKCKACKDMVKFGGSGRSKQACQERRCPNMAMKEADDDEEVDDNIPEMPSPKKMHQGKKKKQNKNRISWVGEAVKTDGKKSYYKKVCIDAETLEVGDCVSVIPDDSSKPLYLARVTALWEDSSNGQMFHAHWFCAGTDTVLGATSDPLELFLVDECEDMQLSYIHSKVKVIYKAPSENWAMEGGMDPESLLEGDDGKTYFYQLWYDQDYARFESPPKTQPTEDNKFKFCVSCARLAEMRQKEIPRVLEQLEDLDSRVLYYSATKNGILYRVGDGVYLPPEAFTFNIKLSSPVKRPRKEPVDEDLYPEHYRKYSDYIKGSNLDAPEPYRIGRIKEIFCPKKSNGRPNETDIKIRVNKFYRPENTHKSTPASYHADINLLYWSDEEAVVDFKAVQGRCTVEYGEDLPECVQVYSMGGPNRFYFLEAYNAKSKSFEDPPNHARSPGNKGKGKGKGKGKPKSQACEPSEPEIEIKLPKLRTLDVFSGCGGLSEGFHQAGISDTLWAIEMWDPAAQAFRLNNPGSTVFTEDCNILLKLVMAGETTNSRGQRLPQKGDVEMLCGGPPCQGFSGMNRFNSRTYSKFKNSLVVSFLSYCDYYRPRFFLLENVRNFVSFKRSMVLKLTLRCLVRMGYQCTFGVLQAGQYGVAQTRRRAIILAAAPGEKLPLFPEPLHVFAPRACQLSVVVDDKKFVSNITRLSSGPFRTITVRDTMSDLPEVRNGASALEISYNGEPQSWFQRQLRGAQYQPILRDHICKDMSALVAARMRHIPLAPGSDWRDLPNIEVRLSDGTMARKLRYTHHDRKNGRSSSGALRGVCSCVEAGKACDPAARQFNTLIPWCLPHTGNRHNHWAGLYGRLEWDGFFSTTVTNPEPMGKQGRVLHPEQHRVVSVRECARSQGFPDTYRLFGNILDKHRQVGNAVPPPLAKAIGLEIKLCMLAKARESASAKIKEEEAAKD
LEDGF integ inh: blocks HIV-1 LEDGF/p75-dependent DNA integration. TR-FRET IN-LEDGF/p75 DNA integration, Eu/Cy5. AID 743269. inhibition, % at 3.7 µM. 0.64% of 370,000 active;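 active = inhibition above the screen-wide mean plus 3 SD, cut at about 13% in these data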;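 note: signal is the Cy5 over europium emission ratio at 671 and 618 nm; 0% = plate median of compound wells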
An asterisk follows results filed as active; x = not tested or not shown; ! = not confirmed by another sample. This is a sample that favours compounds with a hit; in the whole collection about 3.5% have one here.

SMILES	MBD2 inh	PG9 Ab binder	UHRF1 binding	rCAG RNA binder	DNMT1 block	LEDGF integ inh
CCCCCCCC/C=C\CCCCCCCC(=O)NCCO	2	0	0	2	-4	0
COc1ccccc1OCc1ccc(C(=O)N(C)C)o1	-2	2	1	1	0	1
CCCn1cnc2c(sc3nc4c(cc32)CSC(C)(C)C4)c1=O	2	0	1	-2	-2	1
Cc1cccc(C)c1NC(=O)CN(C)C(=O)C1CC(=O)N(c2cccc3ccccc23)C1 (stereo not given)	6	-3	0	-1	-1	1
COCC1CCN(C(=O)c2ccc3nc(Cc4cccc(Cl)c4)oc3c2)CC1	-1	-1	-3	6	-5	0
COc1ccc(Cc2nnc(SCC(=O)c3ccc(OC)cc3)o2)cc1	5	-3	2	-1	-4	1
O=C(NC1CCCCC1)C(c1ccc(Cl)cc1)N(C(=O)c1cnccn1)c1ccc2c(c1)OCO2 (stereo not given)	11	1	22*	-2	-3	-1
CC(C)N1C(=O)c2ccccc2NC(=O)C1C(=O)NC1CC1 (stereo not given)	-4	-3	1	1	x	-1
O=C(O)c1[nH]c2ccccc2c1-c1ccccc1	2	-2	0	7	1	-2
CCc1cc(Cn2nc(-c3ccccc3)cc2C(=O)O)on1	3	-2	80*	4	3	1
Cc1cc(O)c2c(c1O)C(=O)[C@]13C(=C2O)C(=O)[C@@H]2[C@@H](O)[C@H]1[C@@H]1[C@H](O)[C@H]3C(=O)C3=C(O)c4c(O)cc(C)c(O)c4C(=O)[C@]312	x	x	x	x	95*	x
CCCC(C(=O)NCCC(C)C)N(Cc1ccc(OC)cc1)C(=O)c1snc(C(N)=O)c1N (stereo not given)	-6	-3	-3	-4	-1	7
O=C1CCCC(=O)N1CCCCCCN1C(=O)CCCC1=O	1	1	1	0	0	-4
CNc1cncc(-c2ccc(F)cc2F)n1	-1	2	1	2	1	3
N[C@@H](Cc1cc(I)c(Oc2ccc(O)c(I)c2)c(I)c1)C(=O)O	-1	0	-1	15	77*!	0
CCN1C(=O)/C(=C2\SC(=S)N(c3c(C)n(C)n(-c4ccccc4)c3=O)C2=O)c2ccccc21	-7	-3	-7	4	2	0
C=CCn1c(NS(=O)(=O)c2ccccc2)c(S(=O)(=O)c2ccc(C)cc2)c2nc3ccccc3nc21	-1	-2	3	8	-3	5
CCOC(=O)C1CCN(C(=O)CSc2nccc(C)n2)CC1	-4	0	65*	4	5	-4
O=C(N/N=C/c1cccc2ccccc12)c1cc2ccccc2o1	2	-1	-3	9	1	3
CCCCCCCCNS(=O)(=O)/C=C/c1ccccc1CNC(=O)OC(C)(C)C	3	x	-4	2	x	-4
CSc1ccccc1NC(=O)NCCCl	2	-3	22*	-2	4	-1
CCNC(=O)C1CCCN(C(=O)Cc2cccs2)CC1 (stereo not given)	7	-2	24*	2	12	0
COc1ccc(C2(c3ccc(OC)cc3)NC(=O)N(CC(=O)Nc3ccc(C(N)=O)cc3)C2=O)cc1	10	0	42*	17	-3	5
CCOC(=O)N1CCN(S(=O)(=O)N2CCCC(C(=O)NCCc3ccc(OCC)c(OCC)c3)C2)CC1 (stereo not given)	4	-2	0	-5	4	-2
O=C(Cc1ccccc1)NN1C(=O)C2C(C1=O)C1C=CC2C12CC2 (stereo not given)	1	-3	24*	0	-4	6
SMILES	MBD2 inh	PG9 Ab binder	UHRF1 binding	rCAG RNA binder	DNMT1 block	LEDGF integ inh
COC(=O)c1ccc2nc(-c3ccccc3)c(Cc3ccsc3)n2c1	2	-2	22*	6	1	0
COC(=O)[C@]12C[C@H](CC(=O)N3CCCC3)C(=O)N(Cc3ccc4c(c3)OCO4)C1=C[C@H](C(C)C)O[C@@H]2C1CC1	-6	x	-4	-2	x	5
O=C(Nc1c(-c2ccccc2)[nH][nH]c1=O)c1ccco1	1	-4	63*	2	-16	4
CN(Cc1ccccc1)C(=O)COC(=O)c1ccc[nH]c1=O	4	-3	0	4	-2	2
COC(=O)c1ccc(=O)c2nc3/c(=C/O)c(O)cc(=O)c3[nH]c12	7	-4	21*	69*	108*	52*
OC12CC3C[C@H](C1)C(N1CCOCC1)[C@@H](C3)C2 (stereo not given in full)	2	-1	52*	-2	0	-4
COC(=O)C1SCC2C(=O)N(Cc3ccc(F)cc3)CC(=O)N21 (stereo not given)	4	-2	21*	-5	1	-2
O=C(CC1CC1)N[C@@H]1CC[C@@H](CCNS(=O)(=O)c2ccc(F)cc2)O[C@@H]1CO	-4	0	0	2	x	1
CCOC(=O)c1cc2c(=O)n3cccc(C)c3nc2n(Cc2ccco2)c1=NC(=O)c1cccnc1	4	2	1	11	15	3
CCC[C@H]1[C@@H](OC(=O)NC(CC)CC)CC[C@@]23CCCN2C(=O)CCC[C@@H]13	4	x	78*	x	x	-1
COc1ccc2cc3[n+](cc2c1OC)CCc1cc2c(cc1-3)OCO2	-15	-6	23*!	9	-7	0
Fc1cccc(Cc2c(-c3ccco3)nc3ccc(Br)cn23)c1	2	-6	9	19	50*	5
Cc1cc(NS(=O)(=O)c2ccc(NC(=O)Nc3cccc(Cl)c3)cc2)no1	-2	-1	3	68*	-2	2
CN(C(=O)c1cccc(NC(=O)Cc2ccc(NC(=O)C3CCCN(C(=O)C4CCCCC4)C3)cc2)c1)C1CCCCC1 (stereo not given)	-3	-1	0	3	-6	5
O=C(NC(=S)NNC(=O)c1ccccc1O)c1ccco1	2	-4	2	2	2	2
C#CCN1CCc2onc(-c3ccc(Br)cc3)c2C1=O	2	1	-2	3	x	5
C#CCN(Cc1cccc(F)c1)C(=O)c1nnc2c3cc(F)ccc3n(S(=O)(=O)c3ccc(OC)cc3)c2n1	-1	2	-1	8	x	1
CCCCNC(=O)O[C@H]1CC[C@@]23CCCN2C(=O)CCC[C@H]3C1	-1	x	2	x	x	-1
CC(Oc1ccccc1)C(=O)OCC(=O)Nc1ccc2c(c1)OCO2 (stereo not given)	1	-1	-3	7	-13	-1
CC(=O)Nc1ccc(-c2ccnc3c2CC(C(=O)Nc2cccc(C(C)=O)c2)O3)cc1 (stereo not given)	6	-2	-1	2	0	-1
